Source: PubChem BioAssay
Most compounds without a hit are left out; they make up all but 3.1% or so of the library.
HSP90 inh: blocks HSP90-mediated luciferase refolding in reticulocyte lysate | Rabbit reticulocyte lysate, luciferase refolding luminescence, 3 h | inhibition, % at 5.6 µM | 290,000 compounds, 0.91% hits;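 active = inhibition above the screen-wide mean plus 3 SD, computed separately per campaign, cut at about 16% in these data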;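 also: 0% = DMSO wells and 100% = 60 µM geldanamycin wells; inhibitors lower the luminescence because luciferase stays unfolded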
ARNT TACC3 PPI: ARNT/TACC3 interaction disruption. AlphaScreen His-ARNT PAS-B/GST-TACC3 binding, luminescence; TACC3 fragment carries E629A point mutation. inhibition, % at 9.99 µM. 390,000 compounds, 0.66% hits;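 active = mean inhibition of replicates at least 50% and at least half of replicates each reaching 50%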;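 also: 0% = complete ARNT plus TACC3 wells and 100% = ARNT alone without TACC3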
HSF1 inhib: HSF1 inhibition | activity change, negative = inhibition, % at 7.5 µM (by protocol) | AID 2098 | 300,000 compounds, 0.77% hits | NIH3T3-HGL HSE-luciferase, MG132-induced, luminescence 8 h; hits give low values;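 active = more than half of replicate wells show activity change below -50%, luminescence cut by over half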;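 also: luciferase reports HSF-1 transcriptional activity via heat shock element; 0% = median of DMSO wells and -100% = zero luminescence signal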
HSF-1 act: increases HSF-1 driven luciferase reporter signal. activation, % at 9 µM. NIH3T3-HGL HSF-1 luciferase reporter, MG132, 8 h; 100% = twice DMSO control signal. 300,000 compounds, 1.7% hits;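 active = mean replicate activation of at least 50% with a set share of replicates each reaching 50%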;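 also: 0% = median of the neutral control wells and 100% = twice that signal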
HIF act: HIF pathway transcriptional activation. U2OS HRE-luciferase reporter, luminescence; normalized: DMSO 0%, desferrioxamine 100%. activation, % at 7.5 µM (by protocol). 300,000 compounds, 0.32% hits. AID 1910;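 active = mean activation of at least 10% of the iron chelator positive control signal, with at least half of replicates also reaching 10%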
* = called active by the depositor.

For COc1cc(NC(=O)C2CCN(S(=O)(=O)c3ccc4c(c3)CC(C)N4C(C)=O)CC2)cc(OC)c1OC (stereo not drawn) the results were HSP90 inh 2, ARNT TACC3 PPI 9, HSF1 inhib -1, HSF-1 act 10 and HIF act 0.
Screening C=C1CC2(OC1=O)c1ccccc1CCc1ccccc12 returned ARNT TACC3 PPI 1, HSF1 inhib 60* and HSF-1 act 60*.
Screening Cc1csc(NC(=O)Nc2cccc(Cl)c2)n1 returned HSP90 inh 0, ARNT TACC3 PPI 1, HSF1 inhib 6, HSF-1 act 55* and HIF act 6.
Cc1ncc(CO)c(/C=N/NC(=O)c2ccccc2Br)c1O was read as HSP90 inh 0, ARNT TACC3 PPI 61*, HSF1 inhib 0, HSF-1 act 13 and HIF act 0.
CCCCN(CCCC)S(=O)(=O)c1c(C)[nH]c(=O)[nH]c1=O was read as HSP90 inh -2, ARNT TACC3 PPI -5, HSF1 inhib -1, HSF-1 act -8 and HIF act -1.
`Cc1ccc2[nH]cc(CCNC(=O)CN3C(=O)c4ccccc4C3=O)c2c1` gave HSP90 inh -2, ARNT TACC3 PPI 6, HSF1 inhib 24, HSF-1 act 73* and HIF act 0.
O=C(NC(=S)NC1CCCC1)c1ccccc1 was read as HSP90 inh -2, HSF1 inhib 20, HSF-1 act 27 and HIF act 2.
For COc1ccc(C(=O)Nc2ccc3c(c2)C(=O)N(C)[C@@H]2CC[C@H](CC(=O)NCC4CC4)O[C@H]2CO3)cc1 the results were ARNT TACC3 PPI -8.
Screening CS(=O)(=O)N(Cc1ccc(Cl)cc1)c1ccc(C(=O)NCCC2=CCCCC2)cc1 returned HSP90 inh 4, ARNT TACC3 PPI -48, HSF1 inhib 17, HSF-1 act 4 and HIF act 1.
For O=C(c1cc(-c2ccc(F)cc2)on1)N1CCOCC1 the results were HSP90 inh 10, ARNT TACC3 PPI 2, HSF1 inhib 30, HSF-1 act 44 and HIF act 1.
`O=C(COC(=O)Cc1ccc(S(=O)(=O)N2CCCCC2)s1)Nc1ccc2c(c1)OCO2` gave HSP90 inh 0, ARNT TACC3 PPI 1, HSF1 inhib 10, HSF-1 act 0 and HIF act 25*.
O=C(Nc1ccc(F)cc1)c1nc(S(=O)(=O)Cc2ccccc2)ncc1Cl was read as HSP90 inh -3, ARNT TACC3 PPI -3, HSF1 inhib -85*, HSF-1 act -89 and HIF act -5.
`O=C(Nc1cccc(Cl)c1)N1CCC(CO)(CCOc2ccccc2)CC1` gave HSP90 inh 1, ARNT TACC3 PPI -6, HSF1 inhib 60, HSF-1 act 95* and HIF act 0.
`COc1ccc(C2Nc3ccccc3C(=O)N2NS(=O)(=O)c2ccc(C)cc2)cc1` (stereo not drawn) gave HSP90 inh -2, ARNT TACC3 PPI -1, HSF1 inhib 47, HSF-1 act 57* and HIF act 1.
`O=S(=O)(c1ccc(NC(=S)NN=Cc2ccccc2O)cc1)N1CCCCC1` gave ARNT TACC3 PPI 46*.
Screening Cc1ccc(C=Nc2ccccc2C(N)=O)cc1 returned HSP90 inh 1, ARNT TACC3 PPI -8, HSF1 inhib 55, HSF-1 act 66* and HIF act 5.
Screening Cc1nc2c(C(=O)Nc3ccc(N4CCCC(O)C4)cc3)snc2c(=O)[nH]1 (stereo not drawn) returned HSP90 inh 0, ARNT TACC3 PPI -3, HSF1 inhib 0, HSF-1 act 15 and HIF act 0.
`C[C@@H]1CN([C@@H](C)CO)C(=O)c2cc(-c3cccc(C#N)c3)cnc2O[C@H]1CN(C)C(=O)C1CCC1` gave ARNT TACC3 PPI -9.
`COc1cccc(N/C(SCc2ccccc2F)=C(/C#N)C(=O)NCc2cccs2)c1` gave HSP90 inh 6, ARNT TACC3 PPI -10, HSF1 inhib 28, HSF-1 act 63* and HIF act 0.
`Cc1ccc(NC(=O)COc2coc(CN3CCc4ccccc4C3)cc2=O)c(C)c1` gave ARNT TACC3 PPI 1, HSF1 inhib 3, HSF-1 act 1 and HIF act 0.
For Cc1cc(C)n(-c2nc3ccccc3c(=O)n2OCC#N)n1 the results were HSP90 inh 4, ARNT TACC3 PPI 6, HSF1 inhib 0, HSF-1 act 9 and HIF act 14*.
`CCc1ccc(NC(=O)c2cc(C)on2)cc1` gave HSP90 inh 16, ARNT TACC3 PPI -7, HSF1 inhib 21, HSF-1 act 58* and HIF act 0.
`CN1c2ccsc2C(O)=C(C(=S)Nc2ccccc2)S1(=O)=O` gave HSP90 inh 0, ARNT TACC3 PPI -1, HSF1 inhib 5, HSF-1 act -1 and HIF act 1.
`Cc1cccc(-n2cc(CN3CCN(Cc4nccn4C)CC3)c(-c3cccc(F)c3)n2)c1` gave HSP90 inh -1, ARNT TACC3 PPI 26, HSF1 inhib 28, HSF-1 act 65* and HIF act 0.
Screening COc1ccc(CCN2CC(C(=O)N(C)CCOc3ccccc3)CCC2=O)cc1 (stereo not drawn) returned HSP90 inh -3, ARNT TACC3 PPI -1, HSF1 inhib 2, HSF-1 act 12 and HIF act 1.
COc1ccccc1-c1ccc([C@@H]2[C@@H](CO)N3CCCCN(C(=O)CN4CCOCC4)C[C@@H]23)cc1 was read as ARNT TACC3 PPI 0.
`c1ccc(OCc2cc(-c3ccccc3)no2)cc1` gave HSP90 inh 2, ARNT TACC3 PPI -5, HSF1 inhib 20, HSF-1 act 61* and HIF act 3.
Screening Cn1c(N)c(C#N)c2c(c1=S)COC(C)(C)C2 returned HSP90 inh 0, ARNT TACC3 PPI 7, HSF1 inhib 0, HSF-1 act 22 and HIF act 0.
Screening O=S(=O)(c1ccc(-n2cnnn2)cc1)N1CCNCC1 returned HSP90 inh -3, ARNT TACC3 PPI -4, HSF1 inhib 43, HSF-1 act 83* and HIF act 0.
CCn1c(CNC(C)=O)nnc1SCC(=O)c1ccc(Br)cc1 was read as HSP90 inh -2, ARNT TACC3 PPI 9, HSF1 inhib 70 and HSF-1 act 82*.
`COc1cccc(N2CCN(c3ncccn3)CC2)c1` gave HSP90 inh -2, ARNT TACC3 PPI 8, HSF1 inhib 42 and HSF-1 act 73*.
For Cc1ccc(C(=O)Oc2ccccc2N2C(=O)C3CCC(C)CC3C2=O)cc1 (stereo not drawn) the results were HSP90 inh -5, ARNT TACC3 PPI -3, HSF1 inhib 17, HSF-1 act 26 and HIF act 0.
Screening CCc1c(C)c(C#N)c2nc3ccccc3n2c1Cl returned HSP90 inh -2, HSF1 inhib 378, HSF-1 act 435* and HIF act -2.
C[C@@H]1CN([C@H](C)CO)C(=O)Cc2cc(NC(=O)C3CC3)ccc2O[C@@H]1CN(C)Cc1ccc(Cl)c(Cl)c1 was read as ARNT TACC3 PPI 15.
